Tested on: Plasmodium falciparum NF54
Assay: growth inhibition relative to untreated control; higher = more inhibition
Conditions: 72 h
In short: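 Growth inhibition was measured by SYBR Green fluorescence, normalised to untreated wells and corrected for background from uninfected erythrocytes. The parasites were P. falciparum NF54 ring stages (1% hematocrit, 1% parasitemia) exposed to single 5 μM or 1 μM doses of test compounds for 72 h at 37 °C, in either minimal RPMI or minimal RPMI containing 2.2 μM folate, 7.3 μM pABA, 7.3 μM pHBA, 111 μM tyrosine, 90 μM phenylalanine and tryptophan.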

[1] = 1 µM, MM + chorismate end-products (CM screening medium)
[2] = 5 µM, MM + chorismate end-products (CM screening medium)

SMILES	growth inhibition [1] [%]	growth inhibition (1 µM, minimal medium (MM)) [%]	growth inhibition [2] [%]	growth inhibition (5 µM, minimal medium (MM)) [%]
C[C@]1(COc2ccc(N3CCC(Oc4ccc(OC(F)(F)F)cc4)CC3)cc2)Cn2cc([N+](=O)[O-])nc2O1	2.53	3.49	21.9	9.3
Nc1ccc(C(=O)Nc2ccc(-c3nc4ccccc4o3)cc2)cc1	23.2	18.2	55.7	26.5
O=C1Nc2ccc(Br)cc2C12NCCc1c2[nH]c2ccccc12 (stereo not drawn)	97.4	94.7	95.9	87.5
c1ccc(Oc2ccc(-c3cncc(-c4ccc5[nH]ccc5c4)n3)cc2)cc1	> 100	< 0	86.5	91.5
CC(=O)N(CCN(C(=O)c1ccc(F)cc1)c1ccccc1)c1ccccc1	< 0	< 0	20.2	< 0
COc1ccc(Cl)cc1NC(=O)CN(C)C(=O)c1cnn(-c2ccccc2)n1	98.1	95.6	85	98.3
Nc1nccc2ccc(Oc3ccncc3)cc12	73.9	64	68.2	60.1
FC(F)(F)c1ccc(N(c2cccnc2)C2CCN(c3ccc(C(F)(F)F)cn3)CC2)cc1	60.2	38.4	93.8	90.5
CCCCc1ccc(C(=O)Nc2nccc3ccccc23)nc1	6.6	< 0	11.6	18.4
CNC(=O)c1cc(S(=O)(=O)N2CCN(c3ccccn3)CC2)cs1	98.3	96.6	90.2	90.9
N#Cc1ccc(-c2ccc(OCC(N)=O)cc2)cc1	< 0	6.45	< 0	< 0
COc1ccccc1OCCCCn1c(C2CC2)nc2ccccc21	37	21.3	74.9	50.7
CNC(=O)c1nn(C)c2c1C(C)(C)Cc1cnc(Nc3ccc(N4CCN(C)CC4)cc3)nc1-2	64.5	73.6	88	87.2
COc1ccc(OC(C)C(=O)Nc2ccc(Cl)cc2C)cc1 (stereo not drawn)	30	15.2	< 0	< 0
Nc1ncc(-c2ccc(C(F)(F)F)nc2)cc1-c1ccc(C(F)(F)F)nc1	66.1	56.4	54.4	53.9
COc1ccc(-c2nc(-c3cccc(NC(=O)Cc4ccc(F)cc4)c3)no2)cc1OC	46.5	42.7	91.6	80.9
CS(=O)(=O)c1cccc(-c2cnc3[nH]cc(-c4ccc(CCC(=O)O)cc4)c3c2)c1	79	70.7	> 100	86.2
